# According to PubChem BioAssay:
# Values without a mark were called inactive. For part of these data: Results with a measured potency or affinity are listed apart. Activity calls are given as the source filed them. Unless noted, the rule behind the calls is not given here.
# Key:
# [1] = antimalarial activity against Dd2 strain (AID 2302;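 active = growth inhibition above 50% at the single 2 µM test dose, taken to imply half-maximal potency below 2 µM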;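 note: 0% = DMSO untreated growth and 100% = chloroquine plus artemisinin killed control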); conditions: P. falciparum Dd2 in RBCs, LDH growth readout, 72 h; at 2 µM; stronger effect = higher value
# [2] = human hepatoma cell viability loss – ATP luminescence, cytotoxicity control for P. falciparum antimalarial project, primary screen (AID 2303;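 active = inhibition above 50%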;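 note: 0% = DMSO wells and 100% = digitonin-killed cells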); conditions: HepG2 viability, 24-48 h, at 10 µM, stronger effect = higher value
# [3] = molecular target: L-lactate dehydrogenase (Plasmodium falciparum (isolate CDC / Honduras)) (UniProt Q27743); assay: PfLDH activity inhibition – cell lysate, 3D7 strain, counter-screen for P. falciparum growth inhibition project (AID 2304);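 note: 0% = vehicle and 100% = reference inhibitor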; conditions: P. falciparum 3D7 crude extract, LDH APAD/NBT absorbance; at 2 µM; stronger effect = higher value
# [4] = inhibition of 3D7 malaria parasite growth – strain 3D7 (AID 2306);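 note: 0% = DMSO wells and 100% = chloroquine plus artemisinin control wells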; conditions: P. falciparum 3D7 erythrocytic growth, LDH absorbance, 72 h; at 2 µM; stronger effect = higher value
# [5] = molecular target: Calcium-dependent protein kinase 1 (Plasmodium falciparum (isolate 3D7)) (UniProt P62344); assay: PfCDPK1 kinase inhibitors, biochemical, TCAMS library (AID 1159585; cut-off not given, nearly all actives have IC50 up to about 0.98 µM;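 note: inhibitors leave more ATP so luminescence rises with inhibition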); conditions: recombinant PfCDPK1, Kinase-Glo ATP depletion luminescence
# [6] = molecular target: Plasmodium falciparum protein kinase 6 (PK6, PF3D7_1337100) (UniProt Q8IDW1); assay: PfPK6 kinase inhibitors, biochemical, TCAMS library (AID 1159586); conditions: recombinant PfPK6, Kinase-Glo ATP depletion luminescence
# [7] = molecular target: Protein kinase 7 (PK7), Plasmodium falciparum 3D7 (PF3D7_0213400) (UniProt Q7YTF7); assay: inhibition of Plasmodium PK7 catalytic activity – biochemical, TCAMS antimalarial set, Kinase-Glo luminescence (AID 1159587); conditions: recombinant PfPK7, Kinase-Glo ATP depletion luminescence
# [8] = molecular target: Calcium-dependent protein kinase 4 (Plasmodium falciparum (isolate 3D7)) (UniProt Q8IBS5); assay: PfCDPK4 kinase inhibitors, biochemical, TCAMS library (AID 1159588; cut-off not given, nearly all actives have IC50 up to about 0.91 µM); conditions: recombinant PfCDPK4, Kinase-Glo ATP depletion luminescence
# Calcium-dependent protein kinase 4 (Plasmodium falciparum (isolate 3D7)), sequence (Q8IBS5 whole entry, looked up): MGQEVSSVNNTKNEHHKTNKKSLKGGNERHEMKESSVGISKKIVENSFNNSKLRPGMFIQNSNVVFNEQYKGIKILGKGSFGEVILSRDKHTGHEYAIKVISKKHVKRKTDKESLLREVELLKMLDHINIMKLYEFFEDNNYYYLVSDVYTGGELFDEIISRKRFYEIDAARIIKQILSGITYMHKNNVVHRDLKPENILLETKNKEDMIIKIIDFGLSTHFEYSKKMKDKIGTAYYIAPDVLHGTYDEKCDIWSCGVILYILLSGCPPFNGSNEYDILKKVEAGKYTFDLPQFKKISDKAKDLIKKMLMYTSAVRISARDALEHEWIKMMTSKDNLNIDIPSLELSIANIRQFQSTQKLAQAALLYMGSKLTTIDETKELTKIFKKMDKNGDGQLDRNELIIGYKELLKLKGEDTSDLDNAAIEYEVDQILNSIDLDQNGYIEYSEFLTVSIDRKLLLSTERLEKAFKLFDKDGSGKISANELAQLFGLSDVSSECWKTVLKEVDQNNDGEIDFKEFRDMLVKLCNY
# Plasmodium falciparum protein kinase 6 (PK6, PF3D7_1337100), sequence (Q8IDW1 1-305): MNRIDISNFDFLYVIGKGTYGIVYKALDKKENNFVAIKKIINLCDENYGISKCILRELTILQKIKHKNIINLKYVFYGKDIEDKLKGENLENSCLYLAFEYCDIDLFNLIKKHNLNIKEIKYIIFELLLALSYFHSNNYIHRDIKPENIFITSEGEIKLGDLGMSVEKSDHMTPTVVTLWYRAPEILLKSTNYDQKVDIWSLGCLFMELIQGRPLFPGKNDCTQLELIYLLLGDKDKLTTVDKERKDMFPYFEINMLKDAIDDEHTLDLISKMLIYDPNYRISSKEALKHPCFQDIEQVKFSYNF
# Protein kinase 7 (PK7), Plasmodium falciparum 3D7 (PF3D7_0213400), sequence (Q7YTF7 1-343): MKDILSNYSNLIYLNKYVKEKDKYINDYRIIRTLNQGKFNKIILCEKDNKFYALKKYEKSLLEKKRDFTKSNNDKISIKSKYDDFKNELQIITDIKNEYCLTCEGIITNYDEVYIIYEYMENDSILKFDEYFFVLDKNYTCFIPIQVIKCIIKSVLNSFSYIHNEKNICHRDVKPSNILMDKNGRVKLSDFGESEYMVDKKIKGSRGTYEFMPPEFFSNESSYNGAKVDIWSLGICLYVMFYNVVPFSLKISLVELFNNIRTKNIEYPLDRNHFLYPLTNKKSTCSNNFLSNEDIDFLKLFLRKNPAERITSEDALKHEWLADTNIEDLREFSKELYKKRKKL
# L-lactate dehydrogenase (Plasmodium falciparum (isolate CDC / Honduras)), sequence (Q27743 whole entry, looked up): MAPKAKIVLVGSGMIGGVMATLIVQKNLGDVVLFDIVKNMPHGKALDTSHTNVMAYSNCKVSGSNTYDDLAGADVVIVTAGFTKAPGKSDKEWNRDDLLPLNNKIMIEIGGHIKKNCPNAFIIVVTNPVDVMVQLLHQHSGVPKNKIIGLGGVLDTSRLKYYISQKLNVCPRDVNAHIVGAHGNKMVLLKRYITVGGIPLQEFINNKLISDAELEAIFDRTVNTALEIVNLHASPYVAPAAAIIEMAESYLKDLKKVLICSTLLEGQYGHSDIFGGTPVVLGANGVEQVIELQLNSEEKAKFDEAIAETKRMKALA
# Calcium-dependent protein kinase 1 (Plasmodium falciparum (isolate 3D7)), sequence (P62344 whole entry, looked up): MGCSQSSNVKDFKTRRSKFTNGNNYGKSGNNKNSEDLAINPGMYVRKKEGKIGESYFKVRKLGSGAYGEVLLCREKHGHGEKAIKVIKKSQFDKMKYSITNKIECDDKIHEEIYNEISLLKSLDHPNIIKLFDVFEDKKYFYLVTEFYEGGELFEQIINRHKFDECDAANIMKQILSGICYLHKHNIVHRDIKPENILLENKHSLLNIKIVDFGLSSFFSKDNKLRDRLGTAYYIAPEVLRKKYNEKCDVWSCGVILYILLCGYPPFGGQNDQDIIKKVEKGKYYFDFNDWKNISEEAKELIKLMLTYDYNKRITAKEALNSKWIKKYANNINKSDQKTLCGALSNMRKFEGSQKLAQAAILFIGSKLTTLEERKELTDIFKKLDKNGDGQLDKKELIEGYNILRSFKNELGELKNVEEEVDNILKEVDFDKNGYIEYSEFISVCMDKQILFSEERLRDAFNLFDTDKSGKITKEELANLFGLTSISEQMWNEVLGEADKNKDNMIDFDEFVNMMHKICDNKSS
SMILES,growth inhibition [1],inhibition [2],inhibition [3] [%],growth inhibition [4],outcome [5],outcome [6],outcome [7],outcome [8]
COc1ccccc1C(=O)Nc1cccc(N2CCC(NCc3ccc(-n4cccn4)cc3)CC2)c1,30%,9%,-1,86% (active),inactive,inactive,inactive,inactive
CC(=O)Nc1nc(C(=O)Nc2cccc(-c3ccc(-c4nc5ccccc5[nH]4)cc3)c2)cs1,60% (active),88% (active),-2,101% (active),inactive,inactive,inactive,inactive
Cc1ccccc1OCC(O)CN1CCC(C2CCN(CC(O)COc3ccccc3C)CC2)CC1 (configuration not stated),51% (active),12%,-4,100% (active),inactive,inactive,inactive,inactive
O=C(c1cc(C(=O)Nc2ccccc2)c(=O)n(-c2ccccc2)c1)c1cc(Cl)ccc1O,95% (active),9%,-1,100% (active),inactive,inactive,inactive,inactive
CN1CCN(c2cc(-c3cccc(C(F)(F)F)c3)nc(-c3ccncc3)n2)CC1,98% (active),38%,1,102% (active),inactive,inactive,inactive,inactive
O=C(Nc1cccc(-c2cccc(-c3nc4ccc(C(F)(F)F)cc4[nH]3)c2)c1)c1cccnc1Cl,58% (active),56% (active),1,95% (active),inactive,inactive,inactive,inactive
Cc1cccc2[nH]c(-c3cccc(-c4cccc(NC(=O)NCc5ccccc5)c4)c3)nc12,27%,12%,5,94% (active),inactive,inactive,inactive,inactive
COc1cc(NC(=O)N2CCc3ccc(OCCN(C(C)C)C(C)C)cc32)cc(C(F)(F)F)c1,97% (active),6%,3,102% (active),inactive,inactive,inactive,inactive
Cc1cccc2[nH]c(-c3ccc(-c4cccc(CNC(C)C)c4)s3)nc12,97% (active),12%,2,100% (active),inactive,inactive,inactive,inactive
Cc1ccc2nc(C)cc(NN=Cc3cccc(F)c3)c2c1,99% (active),6%,-1,99% (active),inactive,inactive,inactive,inactive
CC(C)(C)C(=O)Nc1ccc(C(=O)Nc2cccc(-c3nc4ccccc4[nH]3)c2)cc1,62% (active),56% (active),1,96% (active),inactive,inactive,inactive,inactive
O=C(Nc1ccc(OC2CCN(Cc3ccccc3)C2)c(Cl)c1)c1ccco1 (configuration not stated),94% (active),13%,6,95% (active),inactive,inactive,inactive,inactive
CC(C)c1ccc(-c2noc(SCC(=O)N3CCCCC3C)n2)cc1 (configuration not stated),92% (active),21%,2,92% (active),inactive,inactive,inactive,inactive
Cn1cnc(CCNC(=O)c2ccc(-c3cccc(-c4nc5ccccc5[nH]4)c3)cc2)c1,14%,1%,2,93% (active),inactive,inactive,inactive,inactive
Cc1[nH]cnc1Cc1ccc2c(c1O)c1ccccc1n2C,16%,9%,-2,90% (active),inactive,inactive,inactive,inactive
COc1ccc2nccc(N3CCC(SCCNS(=O)(=O)c4ccc5c(c4)OCCO5)C3)c2n1 (configuration not stated),87% (active),36%,5,94% (active),inactive,inactive,inactive,inactive
C=CCn1c(=N)c(C(=O)NCc2ccc(F)cc2)cc2c(=O)n3cccc(C)c3nc21,11%,16%,-2,92% (active),inactive,inactive,inactive,inactive
O=C(NCCCN1CCCC1=O)NCc1ccccc1,4%,8%,3,99% (active),inactive,inactive,inactive,inactive
CC(C)c1cccc(C(NC(=O)[C@H]2Cc3ccccc3CN2C(=O)c2cccc(N3CCOCC3)c2)C2CCCC2)c1 (some centres not stated),96% (active),3%,1,94% (active),inactive,inactive,inactive,inactive
Cc1nc2nc(N)nc(N)c2c(C)c1Cc1ccc(C#N)cc1,4%,69% (active),1,96% (active),inactive,inactive,inactive,inactive

SMILES,growth inhibition [1],inhibition [2],inhibition [3] [%],growth inhibition [4],outcome [5],outcome [6],outcome [7],outcome [8]
COc1ccc(C(=O)CCC(=O)N(Cc2ccc(-c3ccc(CNCCc4ccc(S(C)(=O)=O)cc4)cn3)cc2)C2CCN(Cc3ccccc3)CC2)cc1F,72% (active),20%,2,99% (active),inactive,inactive,inactive,inactive
CN(C)CCNCc1nc(-c2ccc3c(Nc4ccc(Cl)cc4F)ccnc3c2)cs1,100% (active),-2%,-9,101% (active),inactive,inactive,inactive,inactive
Cc1nc(NC2=NCN(CCCN3CCOCC3)CN2)nc2c(C)cccc12,62% (active),17%,4,89% (active),inactive,inactive,inactive,inactive
O=C(Nc1cccc(CN2CCN(C(=O)c3cccc(Cl)c3)CC2)c1)c1cccs1,94% (active),17%,-6,94% (active),inactive,inactive,inactive,inactive
O=C(Nc1ccc(-c2oc(C(=O)NCCc3cccc(Cl)c3)cc2-c2ccncc2)cc1)Nc1cccc(Cl)c1,84% (active),13%,-1,99% (active),inactive,inactive,inactive,inactive
CCOc1ccc2c(NN=Cc3cccc(OC)c3)cc(C)nc2c1,81% (active),38%,-5,97% (active),inactive,inactive,inactive,inactive
CC1(C)CNCc2cc(NC(=O)/C=C/c3ccc(Cl)cc3)ccc21,26%,23%,-9,82% (active),inactive,inactive,inactive,inactive
COc1ccc2nccc([C@@H](O)CN3CCC(NCc4cc5ccccc5nn4)CC3)c2c1,16%,5%,-1,94% (active),inactive,inactive,inactive,inactive
COc1ccc2c(NN=Cc3ccccc3Cl)ccnc2c1,46%,10%,-6,99% (active),inactive,inactive,inactive,inactive
O=C(NC1CCN(Cc2ccccc2O)C1)c1cccc(C(F)(F)F)c1 (configuration not stated),62% (active),-4%,4,98% (active),inactive,inactive,inactive,inactive
CN1CCN(CC(=O)Nc2ccc(-c3ccc(-c4nc5ccccc5[nH]4)cc3)cc2)CC1,80% (active),18%,-1,98% (active),inactive,inactive,inactive,inactive
Clc1cc(Nc2ncnc3sc(C#Cc4ncc[nH]4)cc23)ccc1OCc1ccccn1,6%,10%,-3,101% (active),inactive,inactive,inactive,inactive
Cc1cccc2[nH]c(-c3ccc(-c4cccc(CN5CCN(CCO)CC5)c4)cc3)nc12,55% (active),20%,-3,100% (active),inactive,inactive,inactive,inactive
COc1cc2nc(N3CCC(CNCc4ccc(-c5ccc(C(F)(F)F)cc5)cc4)CC3)nc(N)c2cc1OC,100% (active),99% (active),-4,99% (active),inactive,inactive,inactive,inactive
CCC(Cc1cnc2nc(N)nc(N)c2n1)c1ccc(C(=O)O)cc1 (configuration not stated),-2%,15%,-2,93% (active),inactive,inactive,inactive,inactive
CCCCNCC(O)COc1ccccc1-c1ccc(N/N=C/c2cccc3ccccc23)nn1 (configuration not stated),8%,38%,-4,99% (active),inactive,inactive,inactive,inactive
CCOC(=O)NCCSC(C)(C)[C@H](NC(=O)[C@H](Cc1cc2ccccc2s1)[C@H](CC)N(O)C=O)C(=O)Nc1nccs1,98% (active),11%,1,98% (active),inactive,inactive,inactive,inactive
O=C(Cc1cccc2ccccc12)NC1CCN(c2ccnc3cc(Cl)ccc23)C1 (configuration not stated),97% (active),13%,-2,82% (active),inactive,inactive,inactive,inactive
CC1(C)N=C(N)N=C(N)N1OCCCNC(=O)c1ccc([N+](=O)[O-])cc1,97% (active),57% (active),2,92% (active),inactive,inactive,inactive,inactive
